Measured values as given in PubChem BioAssay AID1159580 (chemical genetic matrix, 2015).
Values joined by “and” are separate entries in the source; they are usually repeats but may differ in a detail not shown here. Equal values may be shown once. Screen size: about 5,500 compounds; about 2,000 (36%) were called active. Inconclusive results (about 18%) are left out. No stated cut-off is given here; in the data, active means normalized growth mostly below about 0.91 (no sharp cut-off); inconclusive means no clear call, values can overlap the other calls; inactive means mostly above about 0.92. Some of the results follow.

Assay: chemical genetic growth profiling, strain panel (AID 1159580);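 further: tested at 20 µM; growth read once vehicle control cultures reached saturation at 30 °C; 1 = growth at the plate median or of vehicle wells; lower values mean less growth of the strain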
Conditions: growth OD

Measured: normalized growth

CC12CC3CC(C)(C1)CC(N)(C3)C2
inactive: S. cerevisiae deletion strains, locus YJR075W, strain HOC1, hits give low values 1.01 | S. cerevisiae deletion strains, locus YKL009W, strain mrt4, hits give low values 1.03 | S. cerevisiae deletion strains, locus YKL068W, hits give low values 0.999 | S. cerevisiae deletion strains, locus YKL085W, strain MDH1 (second series), hits give low values 0.996 | S. cerevisiae deletion strains, locus YKL085W, strain MDH1, hits give low values 0.996 | S. cerevisiae deletion strains, locus YKL160W, strain elf1, hits give low values 1 | S. cerevisiae deletion strains, locus YKL190W, strain CNB1, hits give low values 0.999 | S. cerevisiae deletion strains, locus YKR001C, strain vps1, hits give low values 1.02 | S. cerevisiae deletion strains, locus YKR026C, strain gcn3, hits give low values 0.982 | S. cerevisiae deletion strains, locus YKR091W, strain srl3, hits give low values 0.99 | S. cerevisiae deletion strains, locus YLL001W, strain dnm1, hits give low values 0.972 | S. cerevisiae deletion strains, locus YLL026W, hits give low values 0.995 | S. cerevisiae deletion strains, locus YLL041C, strain sdh2, hits give low values 0.997 | S. cerevisiae deletion strains, locus YLR027C, strain aat2, hits give low values 0.991 | S. cerevisiae deletion strains, locus YLR039C, strain RIC1, hits give low values 1.04 | S. cerevisiae deletion strains, locus YLR058C, strain SHM2, hits give low values 0.999 | S. cerevisiae deletion strains, locus YLR102C, strain apc9, hits give low values 0.996 | S. cerevisiae deletion strains, locus YLR113W, strain HOG1, hits give low values 0.996 | S. cerevisiae deletion strains, locus YLR221C, strain rsa3, hits give low values 1 | S. cerevisiae deletion strains, locus YLR258W, strain gsy2, hits give low values 1 | S. cerevisiae deletion strains, locus YLR262C, strain YPT6 (second series), hits give low values 1 | S. cerevisiae deletion strains, locus YLR262C, strain YPT6, hits give low values 0.979 | S. cerevisiae deletion strains, locus YLR268W, strain sec22, hits give low values 1.07 | S. cerevisiae deletion strains, locus YLR320W, strain mms22, hits give low values 1 | S. cerevisiae deletion strains, locus YLR330W, strain CHS5, hits give low values 1 | S. cerevisiae deletion strains, locus YLR342W, strain FKS1 (second series), hits give low values 1.01 | S. cerevisiae deletion strains, locus YLR342W, strain FKS1, hits give low values 0.985 | S. cerevisiae deletion strains, locus YLR357W, strain rsc2, hits give low values 0.969 | S. cerevisiae deletion strains, locus YLR370C, strain arc18, hits give low values 0.995 | S. cerevisiae deletion strains, locus YLR371W, strain rom2, hits give low values 1.01 | S. cerevisiae deletion strains, locus YLR384C, strain iki3, hits give low values 0.99 | S. cerevisiae deletion strains, locus YLR418C, strain cdc73, hits give low values 1.01 | S. cerevisiae deletion strains, locus YML016C, strain PPZ1, hits give low values 0.998 | S. cerevisiae deletion strains, locus YML032C, strain rad52, hits give low values 1.02 | S. cerevisiae deletion strains, locus YML120C, strain ndi1, hits give low values 1 | S. cerevisiae deletion strains, locus YML124C, strain tub3, hits give low values 1.01 | S. cerevisiae deletion strains, locus YMR058W, strain fet3, hits give low values 0.993 | S. cerevisiae deletion strains, locus YMR078C, strain ctf18, hits give low values 1 | S. cerevisiae deletion strains, locus YMR125W, strain sto1, hits give low values 0.975 | S. cerevisiae deletion strains, locus YMR129W, hits give low values 0.979 | S. cerevisiae deletion strains, locus YMR205C, strain PFK2, hits give low values 0.993 | S. cerevisiae deletion strains, locus YMR223W, strain ubp8, hits give low values 0.986 | S. cerevisiae deletion strains, locus YMR231W, strain pep5, hits give low values 0.982 | S. cerevisiae deletion strains, locus YMR263W, strain SAP30, hits give low values 1.01 | S. cerevisiae deletion strains, locus YMR307W, strain GAS1, hits give low values 0.964 and 0.971 | S. cerevisiae deletion strains, locus YNL067W, strain RPL9B, hits give low values 1.02 | S. cerevisiae deletion strains, locus YNL071W, strain lat1, hits give low values 0.986 | S. cerevisiae deletion strains, locus YNL128W, strain TEP1, hits give low values 1.01 | S. cerevisiae deletion strains, locus YNL153C, strain GIM3, hits give low values 1.01 | S. cerevisiae deletion strains, locus YNL175C, strain NOP13, hits give low values 0.994 | S. cerevisiae deletion strains, locus YNL183C, strain NPR1, hits give low values 0.935 | S. cerevisiae deletion strains, locus YNL197C, strain WHI3, hits give low values 1 | S. cerevisiae deletion strains, locus YNL209W, strain ssb2, hits give low values 0.992 | S. cerevisiae deletion strains, locus YNL224C, strain SQS1, hits give low values 1 | S. cerevisiae deletion strains, locus YNL233W, strain BNI4, hits give low values 1.01 | S. cerevisiae deletion strains, locus YNL248C, strain rpa49, hits give low values 0.961 | S. cerevisiae deletion strains, locus YNL250W, strain rad50, hits give low values 1.01 | S. cerevisiae deletion strains, locus YNL271C, strain bni1, hits give low values 1.01 | S. cerevisiae deletion strains, locus YNL298W, strain CLA4, hits give low values 1 | S. cerevisiae deletion strains, locus YNL307C, strain MCK1, hits give low values 1.01 | S. cerevisiae deletion strains, locus YNL322C, strain KRE1 (second series), hits give low values 0.993 | S. cerevisiae deletion strains, locus YNL322C, strain KRE1, hits give low values 0.998 and 0.989 | S. cerevisiae deletion strains, locus YNR049C, strain mso1, hits give low values 0.986 | S. cerevisiae deletion strains, locus YNR052C, strain pop2, hits give low values 1.01 | S. cerevisiae deletion strains, locus YOL006C, strain TOP1, hits give low values 1.05 | S. cerevisiae deletion strains, locus YOL012C, strain htz1 1.4 | S. cerevisiae deletion strains, locus YOL147C, strain pex11, hits give low values 1 | S. cerevisiae deletion strains, locus YOR001W, strain rrp6, hits give low values 0.985 | S. cerevisiae deletion strains, locus YOR061W, strain CKA2, hits give low values 1 | S. cerevisiae deletion strains, locus YOR069W, strain VPS5, hits give low values 1.01 | S. cerevisiae deletion strains, locus YOR070C, strain gyp1, hits give low values 0.991 | S. cerevisiae deletion strains, locus YOR080W, strain dia2, hits give low values 0.986 | S. cerevisiae deletion strains, locus YOR083W, strain WHI5 (second series), hits give low values 1.03 | S. cerevisiae deletion strains, locus YOR083W, strain WHI5, hits give low values 0.977 | S. cerevisiae deletion strains, locus YOR106W, strain vam3, hits give low values 0.993 | S. cerevisiae deletion strains, locus YOR136W, strain idh2, hits give low values 1.01 | S. cerevisiae deletion strains, locus YOR144C, strain elg1, hits give low values 1.01 | S. cerevisiae deletion strains, locus YOR184W, strain ser1, hits give low values 1.01 | S. cerevisiae deletion strains, locus YOR231W, strain MKK1, hits give low values 0.995 | S. cerevisiae deletion strains, locus YOR265W, strain rbl2, hits give low values 0.989 | S. cerevisiae deletion strains, locus YOR270C, strain vph1, hits give low values 0.921 | S. cerevisiae deletion strains, locus YOR290C, strain snf2, hits give low values 0.997 | S. cerevisiae deletion strains, locus YOR316C, strain cot1, hits give low values 1 | S. cerevisiae deletion strains, locus YPL051W, strain arl3, hits give low values 0.986 | S. cerevisiae deletion strains, locus YPL055C, strain LGE1, hits give low values 1 | S. cerevisiae deletion strains, locus YPL078C, strain atp4, hits give low values 0.986 | S. cerevisiae deletion strains, locus YPL106C, strain sse1, hits give low values 1.01 | S. cerevisiae deletion strains, locus YPL240C, strain hsp82, hits give low values 0.998 | S. cerevisiae deletion strains, locus YPL241C, strain CIN2, hits give low values 1 | S. cerevisiae deletion strains, locus YPL256C, strain CLN2, hits give low values 0.971 | S. cerevisiae deletion strains, locus YPR119W, strain clb2, hits give low values 1 | S. cerevisiae deletion strains, locus YPR141C, strain kar3, hits give low values 1.01 | S. cerevisiae deletion strains, locus YPR163C, strain tif3, hits give low values 1.01 | S. cerevisiae deletion strains, locus YPR167C, strain met16, hits give low values 1 | S. cerevisiae deletion strains, strain wtn01, hits give low values 1.02 | S. cerevisiae strains, strain wild type, hits give low values 1.01
